About 2,000 (36%) of roughly 5,500 compounds were called active. Not shown: some 18% with an inconclusive outcome. Rule as the data show it: active = normalized growth mostly below about 0.91 (no sharp cut-off); inconclusive = no clear call, values can overlap the other calls; inactive = mostly above about 0.92. This is one part of the list.
Assay: chemical genetic growth profiling, strain panel (AID 1159580);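 also: tested at 20 µM; growth read once vehicle control cultures reached saturation at 30 °C; 1 = growth at the plate median or of vehicle wells; lower values mean less growth of the strain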
Conditions: S. cerevisiae deletion strains, growth OD
[1] = locus YAL013W, strain DEP1, stronger effect = lower value
[2] = locus YBR229C, strain ROT2, stronger effect = lower value
[3] = locus YCL061C, strain MRC1, stronger effect = lower value
[4] = locus YDL101C, strain DUN1, stronger effect = lower value
[5] = locus YDR150W, strain NUM1, stronger effect = lower value
[6] = locus YEL061C, strain CIN8, stronger effect = lower value
[7] = locus YGR078C, strain PAC10, stronger effect = lower value
[8] = locus YHR030C, strain SLT2, stronger effect = lower value
[9] = locus YHR087W, strain rtc3, stronger effect = lower value
[10] = locus YJR043C, strain POL32, stronger effect = lower value
[11] = locus YJR075W, strain HOC1, stronger effect = lower value
[12] = locus YLR039C, strain RIC1, stronger effect = lower value
[13] = locus YLR058C, strain SHM2 (second series), stronger effect = lower value
[14] = locus YLR085C, strain ARP6, stronger effect = lower value
[15] = locus YLR262C, strain YPT6, stronger effect = lower value
[16] = locus YML094W, strain GIM5, stronger effect = lower value
[17] = locus YMR219W, strain ESC1, stronger effect = lower value
[18] = locus YMR263W, strain SAP30, stronger effect = lower value
[19] = locus YNL153C, strain GIM3, stronger effect = lower value
[20] = locus YNL298W, strain CLA4 (second series), stronger effect = lower value
[21] = locus YNL322C, strain KRE1, stronger effect = lower value
[22] = locus YNR030W, strain Alg12, stronger effect = lower value
[23] = locus YPL055C, strain LGE1, stronger effect = lower value
[24] = locus YPL241C, strain CIN2, stronger effect = lower value
[25] = locus YPR135W, strain CTF4, stronger effect = lower value

Measured: normalized growth

CCOC(=O)CNc1ccc(Cl)c(Cl)c1
inactive: [1] 0.949 | [2] 0.969 | [3] 0.977 | [4] 0.974 | [5] 0.967 | [6] 0.986 | [7] 0.958 | locus YGR229C, strain SMI1, stronger effect = lower value 0.998 | [8] 0.746 | [9] 0.978 | locus YJL187C, strain SWE1, stronger effect = lower value 0.973 | [10] 0.974 | [11] 0.927 | [12] 0.971 | [13] 0.97 | [14] 0.876 | [15] 0.975 | [16] 0.973 | [17] 0.974 | [18] 0.946 | locus YMR307W, strain GAS1, stronger effect = lower value 0.986 | [19] 0.962 | [20] 0.931 | [21] 0.971 | [22] 0.995 | [23] 0.87 | [24] 1 | [25] 0.906

CCOC(=O)C(c1ccccc1)C(Nc1ccc(Cl)c(Cl)c1)c1ccccn1 (stereo not given)
active: [12] 1.21 [resistant]
inactive: [1] 1.01 | [2] 1.01 | [3] 1.02 | [4] 1.03 | [5] 1.02 | [6] 0.996 | [7] 1.01 | [8] 1.11 | [9] 0.986 | [10] 1.03 | [11] 1.03 | locus YKL190W, strain CNB1, stronger effect = lower value 1.01 | [13] 1.01 | [14] 1.02 | [15] 1.15 | [16] 1.01 | [17] 1 | [18] 0.985 | locus YNL128W, strain TEP1, stronger effect = lower value 1.03 | [19] 1.01 | [20] 1.01 | [21] 1.01 | [22] 1.01 | [23] 0.995 | [24] 1.01 | [25] 1.01

Reference: PubChem BioAssay AID1159580 (chemical genetic matrix, 2015)
